# Data as given in PubChem BioAssay (NCATS).
# Values joined by “and” are separate entries in the source; they are usually repeats but may differ in a detail not shown here. Equal entries are not always repeated. Inconclusive results are not listed. Entries that show only a call come without a potency. Active and inactive are the calls of the source. Unless noted, calls come from the whole dose curve; as a rule, active = well fitted curve in the direction sought with a large enough effect; inconclusive = small, poorly fitted or top-dose-only effect, or another doubt; inactive = no such curve, though single readings can be large; an effect the other way counts as inactive or inconclusive.
# Key:
# [1] = Cell Viability - Jurkat (AID 426;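 active = dose-dependent loss of cell ATP signal giving a full or clear fitted curve, ranked by lower potency value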; note: potency is the fitted concentration of half-maximal effect); conditions: qHTS
# Method in brief: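 Cells of the human T-cell leukemia line Jurkat (E6-1) are seeded at 5000 per well, treated with compound across a concentration range for 40 hours at 37 °C, then lysed with CellTiter-Glo; luminescence reports ATP.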
# [2] = Cell Viability - Hek293 (AID 427;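 active = compounds whose dose-response curve shows a full or clear partial loss of cell viability, called from curve shape rather than a numeric limit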;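 note: potency is the fitted concentration of half-maximal effect; cells exposed to compound for 40 hours at 37 °C before reading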); conditions: qHTS
# Method in brief: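 HEK293 cells in complete medium were exposed to compound for 40 hr at 37 °C, then cellular ATP was read by CellTiter-Glo luminescence. Data were normalized to DMSO (basal) and 100 uM tamoxifen (100% inhibition), and AC50 came from Hill fits.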
# [3] = target: Mitogen-activated protein kinase 10 (Mus musculus) (UniProt Q61831); test: JNK3 AlphaScreen Assay (AID 530; active = well fitted curve in either direction with a large enough effect, not every such curve was filed as active;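 note: kinase came from lysate of stimulated human HepG2 cells; signal reports phosphorylation of biotinylated GST-cJun 1-79 at Ser73 with 10 µM ATP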); conditions: JNK3 lysate, c-Jun phosphorylation; series mostly up to 57.1 µM
# Method in brief: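 Phosphorylation of biotinylated GST-cJun(1-79) at Ser73 is measured by AlphaScreen proximity luminescence. Enzyme is JNK3 in HepG2 lysates activated with interleukin-1beta and tumor necrosis factor alpha; ATP is 10 uM final.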
# [4] = Cellular Toxicity (caspase-3) NIH 3T3 (AID 666); conditions: NIH 3T3 caspase-3 activation, apoptosis/toxicity, 0% DMSO, 100% is 100 µM tamoxifen; series mostly up to 92.2 µM;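 note: caspase signal read after 16 h compound exposure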
# Method in brief: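 Cells were plated at 1000 per well and incubated 5 hr at 37°C, then compound was added for 16 hr. Caspase-Glo 3/7 reagent followed for 20 min at room temperature before luminescence was read.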
# [5] = Cell Viability - LYMP2-001 (AID 921); conditions: LYMP2-001 lymphoblastoid cell viability; series mostly up to 92.2 µM;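 note: cells exposed to compound for 24 h at 37 °C; nearly all actives have a fitted effect of over 70% in size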
# Method in brief: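 Human lymphoblastoid LYMP2-001 cells, 2500 per well, in complete medium, treated 24 h at 37 C. Viability from cellular ATP by CellTiter-Glo luminescence; AC50 from Hill-equation fits of qHTS concentration-response.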
# [6] = MultiTox-Fluor Cytotoxicity Assay - LYMP1-002 - Dead Cells (AID 960); conditions: LYMP1-002 lymphoblastoid cells, dead-cell protease fluorescence; series mostly up to 46.1 µM; note: nearly all actives have a fitted effect of over 60% in size
# Method in brief: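 Cells were plated, rested 5 hr, then treated with compound dilution series for 16 hr at 37 C. After adding substrate reagent and 60 min at room temperature, dead-cell protease fluorescence gave concentration-response curves fitted by the Hill equation.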
# [7] = Cell Viability - LYMP2-004 (AID 966); conditions: LYMP2-004 lymphoblastoid cell viability, qHTS; series mostly up to 92.2 µM;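 note: cells exposed to compound for 24 h; nearly all actives have a fitted effect of over 65% in size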
# Method in brief: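 qHTS cytotoxicity: human lymphoblastoid line, 24 hr compound treatment, 37 C, complete medium. Viability read as cellular ATP via luciferase luminescence; tetraoctylammonium bromide served as positive control.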
# [8] = Cell Viability - LYMP2-009 (AID 968); conditions: LYMP2-009 lymphoblastoid cell viability; series mostly up to 92.2 µM;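 note: cells exposed to compound for 24 h at 37 °C; nearly all actives have a fitted effect of over 55% in size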
# [9] = Cell Viability - LYMP2-012 (AID 982); conditions: LYMP2-012 lymphoblastoid cell viability qHTS; series mostly up to 92.2 µM;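 note: cellular ATP by luciferase luminescence where a drop means cytotoxicity; cells exposed to compound for one day before reading; nearly all actives have a fitted effect of over 55% in size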
# [10] = Cell Viability - LYMP2-024 (AID 988); conditions: LYMP2-024 lymphoblastoid cell viability; series mostly up to 92.2 µM;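 note: cells exposed to compound for 24 hr at 37 °C; nearly all actives have a fitted effect of over 60% in size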
# Method in brief: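 qHTS cytotoxicity, human lymphoblastoid line, complete medium; 24 h cpd treatment, 37 C; CellTiter-Glo ATP luminescence readout; tetraoctylammonium bromide positive control; AC50 via Hill fit.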
# [11] = target: Estrogen receptor (Homo sapiens) (UniProt P03372); test: qHTS assay for small molecule antagonists of estrogen receptor alpha signaling (AID 588513; active = well fitted curve in the direction sought with a large enough effect in the signal ratio, with a control signal flat, not every such curve was filed as active; the % refers to the signal ratio); conditions: ER-alpha-UAS-bla HEK293, beta-lactamase ratio, antagonist mode; series mostly up to 76.9 µM
# Estrogen receptor (Homo sapiens), sequence (P03372 whole entry, looked up): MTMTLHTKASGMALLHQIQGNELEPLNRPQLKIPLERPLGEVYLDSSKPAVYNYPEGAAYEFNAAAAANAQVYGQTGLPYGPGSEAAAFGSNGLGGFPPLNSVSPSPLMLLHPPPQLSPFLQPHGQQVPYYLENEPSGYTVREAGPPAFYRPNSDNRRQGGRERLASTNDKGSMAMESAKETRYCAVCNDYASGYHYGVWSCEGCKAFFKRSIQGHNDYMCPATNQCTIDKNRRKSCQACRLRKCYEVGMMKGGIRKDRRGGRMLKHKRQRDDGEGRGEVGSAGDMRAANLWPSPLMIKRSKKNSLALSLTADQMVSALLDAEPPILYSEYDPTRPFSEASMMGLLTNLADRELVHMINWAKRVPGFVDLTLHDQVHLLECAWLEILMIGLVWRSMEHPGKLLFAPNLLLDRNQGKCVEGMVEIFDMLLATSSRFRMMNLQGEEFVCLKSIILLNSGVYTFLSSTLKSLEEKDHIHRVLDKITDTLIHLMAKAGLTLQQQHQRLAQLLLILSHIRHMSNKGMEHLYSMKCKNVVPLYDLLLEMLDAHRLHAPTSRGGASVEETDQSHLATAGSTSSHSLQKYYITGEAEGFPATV
# Method in brief: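 ER-alpha-UAS-bla GripTite HEK 293 cells in 2% charcoal/dextran-treated FBS medium; compounds titrated (1:2, duplicate), then stimulated with 0.5 nM 17-beta-estradiol for 18 h at 37C. CCF4 beta-lactamase fluorescence; Hill-fit IC50 and efficacy.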
# [12] = target: Glucocorticoid receptor (Homo sapiens) (UniProt P04150); test: qHTS assay for small molecule agonists of glucocorticoid receptor signaling (AID 588532; active = well fitted curve in the direction sought with a large enough effect in the signal ratio, with a control signal flat; the % refers to the signal ratio); conditions: HeLa MMTV-bla, beta-lactamase ratio, agonist, 18 h; stronger effect = higher value; percent of dexamethasone control, DMSO zero
# Glucocorticoid receptor (Homo sapiens), sequence (P04150 whole entry, looked up): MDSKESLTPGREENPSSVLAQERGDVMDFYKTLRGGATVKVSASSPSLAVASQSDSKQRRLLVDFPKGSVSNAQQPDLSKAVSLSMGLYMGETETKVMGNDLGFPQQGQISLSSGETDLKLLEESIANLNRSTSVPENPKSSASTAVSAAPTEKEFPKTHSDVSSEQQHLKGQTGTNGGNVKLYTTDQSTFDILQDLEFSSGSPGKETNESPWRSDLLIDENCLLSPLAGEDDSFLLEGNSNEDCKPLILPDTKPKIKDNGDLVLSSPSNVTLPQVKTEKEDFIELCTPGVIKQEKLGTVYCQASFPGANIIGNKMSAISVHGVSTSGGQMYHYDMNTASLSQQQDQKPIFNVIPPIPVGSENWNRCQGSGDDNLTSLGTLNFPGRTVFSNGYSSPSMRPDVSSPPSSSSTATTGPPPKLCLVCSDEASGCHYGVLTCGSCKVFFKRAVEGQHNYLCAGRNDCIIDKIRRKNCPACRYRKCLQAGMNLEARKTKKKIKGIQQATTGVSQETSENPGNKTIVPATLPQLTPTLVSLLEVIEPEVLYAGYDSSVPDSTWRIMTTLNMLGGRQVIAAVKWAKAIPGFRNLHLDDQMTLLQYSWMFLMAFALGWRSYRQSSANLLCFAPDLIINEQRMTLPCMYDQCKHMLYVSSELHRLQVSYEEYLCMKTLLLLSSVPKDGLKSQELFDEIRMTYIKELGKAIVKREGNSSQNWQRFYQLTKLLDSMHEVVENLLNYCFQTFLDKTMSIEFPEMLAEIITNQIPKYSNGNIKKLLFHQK
# Method in brief: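 Stimulation of a glucocorticoid response element-driven beta-lactamase gene was measured in HeLa cells. Responses were scaled between DMSO basal and 0.1 uM dexamethasone, then fitted for half-maximal stimulation.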
# [13] = target: Glucocorticoid receptor (Homo sapiens) (UniProt P04150); test: qHTS assay for small molecule antagonists of glucocorticoid receptor signaling (AID 588533; active = well fitted inhibition curve with a large enough effect in the signal ratio, with a control signal flat, not every such curve was filed as active; the % refers to the signal ratio;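 note: cells stimulated with 2 nM dexamethasone as agonist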); conditions: HeLa MMTV-bla, GRE beta-lactamase ratio, antagonist mode, 18 h; series mostly up to 76.8 µM
# Method in brief: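 Antagonist-mode qHTS: compound titrations added to GRE-bla HeLa cells, then dexamethasone 2 nM final; 18 h, 37 C. CCF4 FRET fluorescence normalized to dexamethasone and DMSO; IC50 from Hill fit.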
# [14] = target: Peroxisome proliferator-activated receptor gamma (Homo sapiens) (UniProt P37231); test: qHTS assay for small molecule agonists of peroxisome proliferator-activated receptor gamma signaling (AID 588536; active = well fitted curve in the direction sought with a large enough effect in the signal ratio, with a control signal flat, not every such curve was filed as active; the % refers to the signal ratio); conditions: HEK293 PPARg-UAS-bla, beta-lactamase ratio, 16 h, percent of rosiglitazone response, DMSO as zero; series mostly up to 76.7 µM
# Peroxisome proliferator-activated receptor gamma (Homo sapiens), sequence (P37231 whole entry, looked up): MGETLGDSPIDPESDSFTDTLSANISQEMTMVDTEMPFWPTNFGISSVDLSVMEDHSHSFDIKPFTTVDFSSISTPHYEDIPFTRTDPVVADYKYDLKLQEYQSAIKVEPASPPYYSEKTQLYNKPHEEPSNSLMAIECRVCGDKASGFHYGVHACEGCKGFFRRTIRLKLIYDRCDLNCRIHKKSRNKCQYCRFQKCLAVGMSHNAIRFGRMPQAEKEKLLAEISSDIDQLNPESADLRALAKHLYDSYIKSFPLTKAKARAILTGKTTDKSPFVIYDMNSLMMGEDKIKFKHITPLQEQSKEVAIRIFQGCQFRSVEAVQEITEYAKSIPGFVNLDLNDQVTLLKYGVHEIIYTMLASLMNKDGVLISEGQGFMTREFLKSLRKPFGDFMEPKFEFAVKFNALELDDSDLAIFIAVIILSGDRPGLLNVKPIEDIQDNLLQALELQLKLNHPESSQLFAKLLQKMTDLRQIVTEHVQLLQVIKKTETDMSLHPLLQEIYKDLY
# Method in brief: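 Cells were plated and held 6–6.5 h at 37 C, then compounds were added as a titration series. After a further 16 h, CCF4 dye was loaded for 2 h at room temperature and emission at 460/530 nm recorded.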
# [15] = qHTS assay for small molecule agonists of retinoid X receptor alpha signaling (AID 588544); conditions: HEK293T RXRa-UAS-bla, beta-lactamase reporter, 18 h; 530 nm emission
# [16] = target: Thyroid hormone receptor beta (Homo sapiens) (UniProt P10828); test: qHTS assay for small molecule agonists of thyroid hormone receptor beta signaling (AID 588545; calls by dose curve); conditions: TR-UAS-bla GripTite HEK 293, beta-lactamase ratio, agonist mode, 18 h, percent of T3 response, DMSO as zero; series mostly up to 76.7 µM
# Thyroid hormone receptor beta (Homo sapiens), sequence (P10828 whole entry, looked up): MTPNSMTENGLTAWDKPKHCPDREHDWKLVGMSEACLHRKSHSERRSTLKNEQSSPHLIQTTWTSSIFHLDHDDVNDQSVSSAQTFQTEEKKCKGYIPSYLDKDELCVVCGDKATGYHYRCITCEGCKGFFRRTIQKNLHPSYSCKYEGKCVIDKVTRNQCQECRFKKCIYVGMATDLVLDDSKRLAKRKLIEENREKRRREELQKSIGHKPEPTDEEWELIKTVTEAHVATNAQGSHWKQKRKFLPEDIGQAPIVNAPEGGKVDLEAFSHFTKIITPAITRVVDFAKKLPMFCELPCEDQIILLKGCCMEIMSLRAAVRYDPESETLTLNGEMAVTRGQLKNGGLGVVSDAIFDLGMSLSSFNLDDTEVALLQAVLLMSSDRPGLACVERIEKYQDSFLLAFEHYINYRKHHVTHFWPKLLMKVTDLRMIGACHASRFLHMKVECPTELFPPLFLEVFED
# Method in brief: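 Efficacy and EC50 values derive from Hill fits of qHTS titration data, normalized to 10 nM T3 and DMSO-only wells. HEK 293 reporter cells were stimulated for 18 hrs at 37 C, with beta-lactamase activity measured by CCF4 fluorescence.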
# [17] = qHTS assay for small molecule activators of the p53 signaling pathway (AID 651743; active = well fitted activation curve with a large enough effect in the signal ratio, not every such curve was filed as active; the % refers to the signal ratio); conditions: HCT-116 p53RE-bla, beta-lactamase FRET ratio, 16 h; activation: stronger effect = higher value
# Method in brief: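 Agonist-mode quantitative HTS in HCT-116 cells carrying a p53-response-element beta-lactamase reporter; 16 h compound treatment at 37 C, then FRET substrate loading for 2 h at room temperature and fluorescence read.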
# [18] = target: Tumor necrosis factor (Homo sapiens) (UniProt P01375); test: qHTS assay to identify small molecules that stimulate Tumor Necrosis Factor-alpha (TNF-alpha) secretion (AID 651757; active = well fitted curve in the direction sought with a large enough effect in the signal ratio; the % refers to the signal ratio); conditions: Human cells, HTRF 665/615 ratio; series mostly up to 92.2 µM
# Tumor necrosis factor (Homo sapiens), sequence (P01375 whole entry, looked up): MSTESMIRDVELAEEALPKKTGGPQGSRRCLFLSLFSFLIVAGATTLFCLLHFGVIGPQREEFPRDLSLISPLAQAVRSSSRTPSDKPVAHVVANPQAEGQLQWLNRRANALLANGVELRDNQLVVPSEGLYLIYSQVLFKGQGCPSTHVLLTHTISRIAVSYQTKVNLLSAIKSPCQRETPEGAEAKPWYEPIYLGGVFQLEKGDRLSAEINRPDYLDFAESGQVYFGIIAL
# Method in brief: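 Human monocytic THP-1 cells are plated, treated with compound and held at 37 C for 17 hrs. Labeled anti-TNF-alpha antibody mixture is then added; after 3 hr at room temperature, TR-FRET signal reports secreted TNF-alpha.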
# [19] = target: Nuclear receptor ROR-gamma (Homo sapiens) (UniProt P51449); test: qHTS assay for small molecule antagonists of the retinoid-related orphan receptor gamma (ROR-gamma) signaling pathway (AID 651802); conditions: ROR-gamma antagonist cell reporter assay; series mostly up to 92.2 µM;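 note: CHO cells with doxycycline-induced ROR-gamma expression; nearly all actives have a fitted effect of over 60% in size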
# Nuclear receptor ROR-gamma (Homo sapiens), sequence (P51449 whole entry, looked up): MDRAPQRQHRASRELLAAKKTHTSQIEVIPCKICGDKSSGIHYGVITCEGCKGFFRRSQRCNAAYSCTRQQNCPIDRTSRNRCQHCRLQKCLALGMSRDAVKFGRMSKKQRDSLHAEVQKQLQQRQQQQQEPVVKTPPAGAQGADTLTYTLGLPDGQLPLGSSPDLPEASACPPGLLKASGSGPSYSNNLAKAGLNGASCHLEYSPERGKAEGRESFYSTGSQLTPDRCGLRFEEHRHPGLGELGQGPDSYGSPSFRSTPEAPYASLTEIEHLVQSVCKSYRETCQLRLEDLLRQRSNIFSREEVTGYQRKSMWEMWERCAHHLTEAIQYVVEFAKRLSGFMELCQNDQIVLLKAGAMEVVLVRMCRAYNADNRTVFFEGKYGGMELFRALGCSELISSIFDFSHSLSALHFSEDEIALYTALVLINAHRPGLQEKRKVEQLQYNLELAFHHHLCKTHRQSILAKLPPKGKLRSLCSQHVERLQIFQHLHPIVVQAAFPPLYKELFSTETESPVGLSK
# Method in brief: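 Steps: cells dispensed; compound or DMSO transferred by pin tool; doxycycline added to induce the ROR response element-driven luciferase; plates held 16hr at 37C; ONE-Glo added and luminescence measured.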
# [20] = qHTS assay for small molecule antagonists of the retinoid-related orphan receptor gamma (ROR-gamma) signaling pathway - cell viability counter screen (AID 720652; active = well fitted curve in the direction sought with a large enough effect in the repeat runs; an effect the other way counts as inactive or inconclusive;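 note: CHO reporter cells with doxycycline-induced ROR-gamma expression; compound exposure lasted 16 hr before ATP read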); conditions: RORgamma reporter cell line viability counter screen; series mostly up to 92.2 µM
# Method in brief: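 Steps: seed CHO cells bearing TET-inducible ROR and ROR response element-luciferase; rest 5 hr at 37 C; add compound, then doxycycline; incubate 16 hr; add CellTiter-Glo and read luminescence as ATP-based viability.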
Compound,Potency [1],Potency [2],outcome [3],outcome [4],Potency [5],Potency [6],Potency [7],Potency [8],Potency [9],Potency [10],Potency [11],activation [12],Potency [13],outcome [14],max response [15],outcome [16],activation [17],outcome [18],Potency [19],Potency [20]
Cc1ccc(O)c(C)c1,> 92 µM (inactive),> 92 µM (inactive),inactive,inactive,inactive,inactive,inactive,inactive,inactive,inactive,inactive,12.9% (inactive) and 20.9% (inactive),inactive,inactive,-1.3% and -5.42%,inactive,-2.98% (inactive) and 8.45% (inactive) and 2.43% (inactive),inactive,inactive,inactive
C[C@@]12CCC(=O)C=C1C=C[C@H]1[C@H]3CC[C@](O)(CCC(=O)O)[C@]3(C)CC[C@@H]12,,,inactive,,,,,,,,,,,,,,,,,
CCCCCCCC(=O)Cl,> 92 µM (inactive),> 92 µM (inactive),inactive,inactive,inactive,inactive,inactive,inactive,inactive,inactive,inactive,5.97% (inactive),inactive,inactive,12.8%,inactive,-1.82% (inactive),inactive,inactive,inactive
ClC(Cl)=C(Cl)Cl,> 92 µM (inactive),> 92 µM (inactive),,inactive,inactive,inactive,inactive,inactive,inactive,inactive,,,,inactive,4.54% and -3.27%,inactive,-0.0832% (inactive) and 0.219% (inactive),inactive,inactive,inactive
BrCCBr,> 92 µM (inactive),> 92 µM (inactive),inactive,inactive,inactive,inactive,inactive,inactive,inactive,inactive,inactive,2.21% (inactive) and 1.87% (inactive),inactive,inactive,-0.875% and -18.5%,inactive,-3.11% (inactive) and 0.969% (inactive),inactive,inactive,inactive
C[N+](C)(C)Cc1ccccc1,> 92 µM (inactive),> 92 µM (inactive),inactive,inactive,inactive,,,inactive,inactive,inactive,inactive,-1.14% (inactive),inactive,inactive,3.34% and -11.4%,inactive,,inactive,inactive,inactive
O=C(Cl)C(Cl)(Cl)Cl,> 92 µM (inactive),> 92 µM (inactive),,inactive,inactive,inactive,inactive,inactive,inactive,inactive,inactive,-1.29% (inactive),inactive,inactive,2.41%,inactive,-0.85% (inactive),inactive,inactive,inactive
ClC(Cl)(Cl)c1ccccc1,> 92 µM (inactive),> 92 µM (inactive),inactive,inactive,inactive,inactive,inactive,inactive,inactive,inactive,inactive,-6.79% (inactive) and 7.81% (inactive),inactive,,2.72% and -9.44%,inactive,-3.47% (inactive) and -2.04% (inactive),inactive,inactive,inactive
